# Laboratory results published in the supplement of paper PMC3342239.
# Where a name gives a salt, the structure may show the parent alone.
# Tested on: Saccharomyces cerevisiae
# Assay: fraction of cells in G1 phase (DNA content, flow cytometry); higher = more cells with unreplicated DNA (G1 delay)
# Conditions: temperature: 30 C; YPD; JTY2953 pdr5 snq2 (sensitized); drug added to: cultures diluted from stationary phase; 6-7 h
# How it was run: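 Library drugs were added to S. cerevisiae in YPD at 30°C, with fixation after 6–7 h for sensitized JTY2953 diluted 1∶200 from overnight and given a final 20 µg/ml, 6 h for dividing JTY2953, and 4.33 h for BY4741. Ethanol-fixed cells stained with SYTOX Green were read by flow cytometry, 10,000 events each. The G1 fraction is the ratio of the Dean-Jett-Fox G1 peak area to the G1 plus G2/M areas.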
row,SMILES,fraction of cells in G1 phase
1,C[C@]12C=CC(=O)C=C1CC[C@H]1[C@@H]3C[C@@H](O)[C@](O)(C(=O)CO)[C@@]3(C)C[C@H](O)[C@@]12F [Triamcinolone] (50.7043 µM),0.483
2,Cc1ncc([N+](=O)[O-])n1CC(C)O (stereo not given) [Secnidazole] (108.001 µM),0.48
3,CC(C)C[C@H](NC(=O)[C@@H](COC(C)(C)C)NC(=O)[C@H](Cc1ccc(O)cc1)NC(=O)[C@H](CO)NC(=O)[C@H](Cc1c[nH]c2ccccc12)NC(=O)[C@H](Cc1cnc[nH]1)NC(=O)[C@@H]1CCC(=O)N1)C(=O)N[C@@H](CCCNC(=N)N)C(=O)N1CCC[C@H]1C(=O)NNC(N)=O [Goserelin acetate] (15.755 µM),0.485
4,NS(=O)(=O)Cc1noc2ccccc12 [Zonisamide] (94.238 µM),0.51
5,CNS(=O)(=O)Cc1ccc2[nH]cc(CCN(C)C)c2c1 [Sumatriptan Succinate] (48.368 µM),0.457
6,COc1ccc2[nH]c([S+]([O-])Cc3ncc(C)c(OC)c3C)nc2c1 (stereo not given) [Omeprazole] (57.9 µM),0.486
7,CC1(C)O[C@@H]2C[C@H]3[C@@H]4C[C@H](F)C5=CC(=O)C=C[C@]5(C)[C@@]4(F)[C@@H](O)C[C@]3(C)[C@]2(C(=O)CO)O1 [Fluocinolone acetonide] (44.1989 µM),0.48
8,CCOC(=O)c1cnc2c(cnn2CC)c1NN=C(C)C [Etazolate] (69.1229 µM),0.5
9,CC(C)[N+]1(C)[C@@H]2CC[C@H]1CC(OC(=O)C(CO)c1ccccc1)C2 (stereo not given in full) [Ipratropium Br] (60.1563 µM),0.508
10,c1ccc([C@H]2CN3CCSC3=N2)cc1 [Levamisole HCl] (97.8973 µM),0.488
11,NS(=O)(=O)c1cc(C(=O)O)c(NCc2ccco2)cc1Cl [Furosemide] (60.4688 µM),0.459
12,NC(=O)N1c2ccccc2CC(=O)c2ccccc21 [Oxcarbazepine] (79.2785 µM),0.503
13,C[C@@H](O)[C@H]1C(=O)N2C(C(=O)O)=C(SCCNC=N)C[C@H]12 [Imipenem] (66.8112 µM),0.486
14,CC(C)NCC(O)c1ccc2ccccc2c1 (stereo not given) [Pronethalol HCl] (87.2126 µM),0.502
15,O=c1[nH]c(=O)n(C2CCCO2)cc1F (stereo not given) [Ftorafur] (99.9146 µM),0.512
16,Cn1ccnc1S [Methimazole] (175.178 µM),0.473
17,Cc1cc(C(C)(C)C)c(O)c(C)c1CC1=NCCN1 [Oxymetazoline HCl] (76.8101 µM),0.511
18,NC[C@@H]1O[C@H](O[C@H]2[C@@H](O)[C@H](O[C@@H]3[C@@H](O)[C@H](N)C[C@H](N)[C@H]3O[C@H]3O[C@H](CN)[C@@H](O)[C@H](O)[C@H]3N)O[C@@H]2CO)[C@H](N)[C@@H](O)[C@@H]1O [Neomycin sulfate] (32.5386 µM),0.495
19,COCCOC(=O)C1=C(C)NC(C)=C(C(=O)OC(C)C)C1c1cccc([N+](=O)[O-])c1 (stereo not given) [Nimodipine] (47.7954 µM),0.521
20,c1cnc(N2CCN(Cc3ccc4c(c3)OCO4)CC2)nc1 [Piribedil HCl] (67.0359 µM),0.532
21,CCS(=O)(=O)CCn1c([N+](=O)[O-])cnc1C [Tinidazole] (80.8818 µM),0.443
22,Cc1c(-c2cnccn2)ssc1=S [Oltipraz] (88.3617 µM),0.503
23,CC(=O)NC[C@H]1CN(c2ccc(N3CCOCC3)c(F)c2)C(=O)O1 [Linezolid] (59.2849 µM),0.526
24,CC(COc1ccccc1)N(CCCl)Cc1ccccc1 (stereo not given) [Phenoxybenzamine HCl] (58.7717 µM),0.514
25,CN1CCN2c3ccccc3Cc3ccccc3C2C1 (stereo not given) [Mianserin hcl] (75.6505 µM),0.471
26,CCCCC1C(=O)N(c2ccccc2)N(c2ccccc2)C1=O [Phenylbutazone] (64.8543 µM),0.499
27,Cc1cnc(C(=O)O)c[n+]1[O-] [Acipimox] (129.764 µM),0.493
28,COc1ccc(CN(CCN(C)C)c2ccccn2)cc1 [Mepyramine maleate] (70.079 µM),0.495
29,CCOc1nc2cccc(C(=O)O)c2n1Cc1ccc(-c2ccccc2-c2nnn[nH]2)cc1 [Candesartan] (45.4065 µM),0.506
30,CN(C)/N=N/c1[nH]cnc1C(N)=O [Dacarbazine] (109.778 µM),0.47
